Assay outcomes as filed in PubChem BioAssay.
HCMV antiviral – human cytomegalovirus inhibition | HFF cells, HCMV-luciferase reporter, 72 h; active compounds read low | activity change, negative = inhibition, % at 57.5 µM | 4.5% of 410,000 active | AID 1259415; in the data active means activity change below about -60%; inconclusive means no clear call, values can overlap the other calls; inactive means above about -39%; further: on the % scale 0 is the no-effect control and ±100 the full control effect
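After 16 h attachment at 37C, HFF cells received test compound and HCMV-luciferase (1 PFU/cell); reporter luminescence read 72 h later, data normalized against buffer-only and known inhibitor Salinomycin.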
Pf growth 96h – P. falciparum growth inhibition at 96 hours | 6.9% of 320,000 active | P. falciparum luciferase reporter growth, 96 h | Potency, µM (highest dose often 28.7 µM), without a hit: at the highest dose activity change, negative = inhibition, actives largely listed as inhibitors; further: potency means the concentration at half of the fitted maximal effect; on the % scale 0 is the no-effect control and ±100 the full control effect
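Delayed-death screen, second-generation endpoint: infected erythrocytes, 2% hematocrit, 0.05% parasitemia final; 96 hours at 37 C, 5% CO2; luciferase detection reagent; luminescence decrease equals reduced growth.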
SARS PLP yeast – blocks SARS-CoV papain-like protease in a yeast assay | Potency, µM (highest dose often 32.9 µM), for the others: at the top dose activity, positive = growth rescue, most hits filed as activators | 0.19% of 330,000 active | AID 485353 | S. cerevisiae expressing SARS-CoV PLpro, growth rescue; calls by dose curve; further: potency means the concentration at half of the fitted maximal effect; 0% is about no effect; nearly all actives have a fitted effect of over 55% in size
Pf growth 48h – P. falciparum growth inhibition at 48 hours (one generation); AID 504832; 5.9% of 310,000 active; Potency, µM (highest dose often 28.7 µM), inactives show at the top dose activity change, negative = inhibition, actives largely listed as inhibitors; P. falciparum luciferase growth in erythrocytes, 48 h; further: potency means the concentration at half of the fitted maximal effect; on the % scale 0 is the no-effect control and ±100 the full control effect
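Growth was read as firefly luciferase luminescence after a 48 h, 37 C, 5% CO2 exposure of compounds to reporter-bearing P. falciparum cultures (0.1% parasitemia, 2% hematocrit final) in Albumax-supplemented RPMI 1640.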
Sm TGR block – S. mansoni TGR enzyme inhibition | Potency, µM (titrated, usually from 114 µM), without a hit: top-dose activity change, negative = inhibition, usual class: inhibitors | Q962Y6 | AID 485364 | 3% of 360,000 active | purified TGR, DTNB reduction, TNB absorbance 405 nm; further: potency means the concentration at half of the fitted maximal effect; on the % scale 0 is the no-effect control and ±100 the full control effect; nearly all actives have a fitted effect of over 60% in size
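TGR 20 nM + NADPH 100 uM (dispensed conc.), cpd preinc 15 min RT; start with NADPH (500 uM addition) then DTNB (15 mM addition). Kinetic TNB absorbance, 405 nm filter. Four-parameter Hill fit across titration.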
HCV inhibitor – inhibitors of hepatitis C virus infection; Huh7.5.1 HCVcc-Cre infection, luciferase reporter, 44 h; Potency, µM (doses to about 41.8 µM), inactives show at the top dose activity change, negative = inhibition, most hits filed as inhibitors; 3.4% of 340,000 active; AID 651820; further: potency means the concentration at half of the fitted maximal effect; on the % scale 0 is the no-effect control and ±100 the full control effect
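Compounds are dispensed onto cells plated 4 h earlier at 1,000 per well, with HCVcc-Cre virus (about 0.5 moi) added next. Following 44 h of culture, luminescent signal is measured for 15 sec after 15 min with substrate at room temperature.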
* hit, by the source's call; ? = inconclusive; nt = not tested or not shown; ! = a repeat was not active; [ ] = remark or other dose. Most compounds without a hit are left out; they make up all but 15% or so of the library. Unless noted, the call rests on the fitted dose curve; in most records, active means well fitted curve in the direction sought with a large enough effect; inconclusive means small, poorly fitted or top-dose-only effect, or another doubt; inactive means no such curve, though single readings can be large; an effect the other way counts as inactive or inconclusive.

SMILES	HCMV antiviral	Pf growth 96h	SARS PLP yeast	Pf growth 48h	Sm TGR block	HCV inhibitor
CC(NCC1(N2CCOCC2)CCCCC1)C(=O)Nc1ccc(Cl)cc1Cl (configuration not stated)	-27	9.3µM*	-3%	?	-17%	-12%
C=CCn1c(SCC(=O)NC2CCS(=O)(=O)C2)nnc1-c1ccncc1 (configuration not stated)	0	27%	7%	2.6µM*	-4%	14%
CC(C)Oc1ccc(CNC(=O)CCCn2c(=O)c3cccn3c3ccccc32)cc1	-11	nt	nt	nt	-16%	nt
Nc1ccc2oc(-c3cc(Br)ccc3Cl)nc2c1	37	nt	-5%	58%	-26%	?
COc1ccccc1CNC(=O)C1CCCN(c2nc3ccccc3n3cccc23)C1 (configuration not stated)	-11	nt	nt	nt	-3%	nt
O=C(CC(NC(=O)C(F)(F)F)c1ccccc1)Nc1nnc(CCc2ccccc2)s1 (configuration not stated)	-65*	44%	1%	?	-19%	34%
COc1ccc(/C=C/C(=O)c2ccc(O)cc2)cc1CN1CCOCC1	?	-18%	25%	?	-7%	-4%
COCCN1CCN(C(=O)C2CCC(=O)N(CCc3cccc(F)c3)C2)CC1 (configuration not stated)	73	16%	1%	27%	-1%	17%
OC(c1cccc(Cl)c1)(c1cccc(Cl)c1)C1CN2CCC1CC2 (configuration not stated)	-34	-24%	1%	?	0%	16µM*
O=C(/C=C/c1cccs1)Nc1nccs1	59	354%	-3%	339%	8%	-5%
CC1CCc2c(sc(NC(=O)Cn3cnc([N+](=O)[O-])n3)c2C(N)=O)C1 (configuration not stated)	-62*	28%	-1%	3%	4%	12%
O=C1C=C2C=C[C@H]3C[C@]2(O1)[C@@H]1CCCCN13	?	?	-4%	?	-15%	-3%
CCc1cc2cc(OC)ccc2nc1SCC(=O)NNC(=O)c1ccco1	-3	0%	1%	28%	-1%	?
OCCCc1n[nH]c(=S)n1-c1ccccc1	39	62%	-1%	?	45µM*	11%
O=C1CC(c2ccccc2)=Nc2ccc(Br)cc2N1	-68*	43%	-1%	-22%	11%	-21%
Cc1ccc(NC(=O)COC(=O)[C@H](C)NC(N)=O)c(C)c1	5	19%	0%	-1%	5%	13%
CC1(C)COC(c2cc([N+](=O)[O-])ccc2Cl)=N1	75	23%	2%	nt	-4%	-3%
O=C(COC(=O)c1ccccc1[N+](=O)[O-])NNC(=O)c1cccs1	nt	14%	-3%	0%	3%	nt
CC1=Nc2cccc3cccc(c23)N1	-26	?	-8%	?	40µM*	?
CCN(CC)S(=O)(=O)c1cc(C(=O)Nc2nncs2)c(Cl)cc1Cl	-5	nt	-2%	?	5%	10µM*
COc1ccc(C[C@H]2CN3C(=NC[C@@H]3Cc3ccc(O)cc3)N2CCNC(=O)c2ccc(C)c(Br)c2)cc1	52	1.2µM*	0%	3.7µM*	-2%	-19%
CCSC1=NC(C)(C)C=C(C)N1	-22	-2%	2%	16%	-4%	1%
Oc1c(CN2CCOCC2)ccc2ccccc12	-8	-9%	-3%	?	0.56µM*	-14%
CC1(C(=O)NCc2cccc3ccccc23)CCN1Cc1ccc(OC(F)(F)F)cc1 (configuration not stated)	-12	nt	nt	nt	nt	nt
CC(C)CCOc1ccc(-c2c(=O)n(OCc3ccc([N+](=O)[O-])cc3)c3ccccc3[n+]2[O-])cc1	-69*	28%	-3%	33%	13%	?
SMILES	HCMV antiviral	Pf growth 96h	SARS PLP yeast	Pf growth 48h	Sm TGR block	HCV inhibitor
COc1ccccc1C(CNC(=O)c1cccc(S(=O)(=O)N2CCCc3ccccc32)c1)N(C)C (configuration not stated)	0	nt	nt	nt	nt	?
COc1ccc(C2CC(=O)c3cc(-c4nc(-c5cccc([N+](=O)[O-])c5)cs4)c(=O)n(-c4cccc(C)c4)c3C2)cc1 (configuration not stated)	-1	nt	nt	nt	3%	nt
O=C(NC1CCCCC1)C(c1cc2c(cc1[N+](=O)[O-])OCO2)N1CCCCC1 (configuration not stated)	nt	13µM*	10%	?	-9%	nt
CCCCn1c(N)c(N(C(=O)CSc2nncn2-c2ccccc2)C2CCCC2)c(=O)[nH]c1=O	?	nt	nt	nt	nt	0%
CCc1ccc(C2CC(=O)Oc3c2c(=O)n(C)c2ccccc32)cc1 (configuration not stated)	-1	nt	nt	nt	1%	nt
Cc1cc(C)c(C#N)c(OCC(=O)c2ccc(Br)cc2)n1	81	4.7µM*	-3%	?	11%	?
O=C(Cc1ccc(Cl)cc1)NCCCn1ccnc1	13	?	-1%	?	-12%	3%
CCOc1ccc(N(C(=O)c2ccc(OC)cc2)S(=O)(=O)c2ccc3c(c2)n(C)c(=O)n3C)cc1	-29	nt	nt	nt	0%	nt
Oc1ccc(N2CCN(c3ccnc4cc(Cl)ccc34)CC2)cc1	-66*	2.3µM*	-13%	3.3µM*	?	-25%
CCC1CN(C(=O)N2CCC(C(=O)NCCc3ccc(Cl)cc3)CC2)c2ccccc2O1 (configuration not stated)	-14	nt	nt	nt	-5%	nt
CC(C)CCNC(=O)C(c1ccncc1)N(Cc1cccs1)C(=O)Cn1nnc(-c2ccc(F)cc2)n1 (configuration not stated)	14	62%	-10%	15µM*	?	?
COc1ccc(/C=C/C(O)=C2/C(=O)NC3(C)CC2c2ccccc2O3)c(OC)c1OC (configuration not stated)	-65*	-15%	3%	?	1%	?
CCN(CCNC(=O)C1CCN(S(C)(=O)=O)CC1)c1ccccc1	139	4.7µM*	3%	-2%	1%	2%
COC(=O)c1[nH]c2ccc(C)cc2c1NC(=O)CN1CCCc2ccccc21	-24	2.3µM*	-29%	4.1µM*	8%	?
N#CCc1ccc(NC(=O)/C=C/c2ccc([N+](=O)[O-])o2)cc1	nt	-1%	0%	-23%	4.5µM*	?
S=C(Nc1nc2c(s1)CCCC2)NC1CC1	3	0%	12%	?	2.5µM*	-7%
O=S(=O)(c1ccc(OCC(O)CNCc2ccco2)c(Cl)c1)N1CCOCC1 (configuration not stated)	-21	?	4%	8.3µM*	-6%	-1%
Cc1ccc(NC(=O)C2CCN(S(=O)(=O)c3c(C)nn(C)c3C)CC2)c(Cl)c1	?	?	6%	1%	-22%	17%
